Laboratory results as given in publication PMC7862700, “An all-to-all approach to the identification of sequence-specific readers for epigenetic DNA modifications on cytosine”.

Legend:
Assay in all cases: DAPPL (digital affinity profiling via proximity ligation, sequencing); 10 mM Tris-HCl pH 7.5, 50 mM NaCl, 1 mM DTT, 4% glycerol, room temperature, 30 min; GST-TFs on glutathione beads, 16-mer random dsDNA library, 0.1% formaldehyde crosslink after washing; high values mean tight binding
Settings in all cases: protein: recombinant; tags: N-terminal GST; dsDNA, one strand shown
ERF = molecular target: T1, ERF (Homo sapiens, UniProt P50548 1-548)
T1 sequence: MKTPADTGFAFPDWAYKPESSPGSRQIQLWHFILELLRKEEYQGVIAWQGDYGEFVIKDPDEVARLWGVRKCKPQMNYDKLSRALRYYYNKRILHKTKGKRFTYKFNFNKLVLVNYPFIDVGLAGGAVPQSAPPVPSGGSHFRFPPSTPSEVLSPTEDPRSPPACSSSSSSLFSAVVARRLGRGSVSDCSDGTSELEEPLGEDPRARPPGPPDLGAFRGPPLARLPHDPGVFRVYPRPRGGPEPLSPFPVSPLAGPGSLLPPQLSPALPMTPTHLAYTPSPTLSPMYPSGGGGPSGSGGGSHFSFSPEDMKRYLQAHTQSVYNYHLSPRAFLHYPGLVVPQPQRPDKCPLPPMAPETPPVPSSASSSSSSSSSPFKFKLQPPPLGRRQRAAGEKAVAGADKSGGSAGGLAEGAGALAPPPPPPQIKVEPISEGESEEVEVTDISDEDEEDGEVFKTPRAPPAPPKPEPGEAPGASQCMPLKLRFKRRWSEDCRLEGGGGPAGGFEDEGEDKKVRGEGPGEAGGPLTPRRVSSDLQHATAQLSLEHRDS
In short: (§1)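 Pools were built from human transcription factors expressed in yeast as GST fusions, captured on glutathione beads and DNA-barcoded, along with a tag-only sample. Incubation with 200 nmole of a 16-mer random double-stranded DNA library lasted 30 min at room temperature in Tris/NaCl/DTT/glycerol buffer, and was followed by washing, 0.1% formaldehyde crosslinking, proximity ligation, PCR amplification and Illumina NextSeq500 sequencing. Binding signal is the quotient of each hexamer's read frequency for a factor and its frequency for the tag-only sample.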

ETV3L = molecular target: T2, ETV3L (Homo sapiens, UniProt Q6ZN32 1-361)
T2 sequence: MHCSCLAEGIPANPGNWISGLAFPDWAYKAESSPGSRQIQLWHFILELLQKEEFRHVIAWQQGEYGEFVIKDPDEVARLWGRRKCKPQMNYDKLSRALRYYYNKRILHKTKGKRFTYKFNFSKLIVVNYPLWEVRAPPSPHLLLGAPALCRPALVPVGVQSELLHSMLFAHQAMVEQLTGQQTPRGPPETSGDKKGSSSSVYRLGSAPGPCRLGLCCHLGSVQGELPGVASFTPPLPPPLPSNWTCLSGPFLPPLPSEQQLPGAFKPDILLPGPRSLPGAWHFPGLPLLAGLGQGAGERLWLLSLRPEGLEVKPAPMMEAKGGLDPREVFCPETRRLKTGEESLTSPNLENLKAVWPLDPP
In short: as §1

ETS2 = molecular target: T3, ETS2 (Homo sapiens, UniProt P15036 1-469)
T3 sequence: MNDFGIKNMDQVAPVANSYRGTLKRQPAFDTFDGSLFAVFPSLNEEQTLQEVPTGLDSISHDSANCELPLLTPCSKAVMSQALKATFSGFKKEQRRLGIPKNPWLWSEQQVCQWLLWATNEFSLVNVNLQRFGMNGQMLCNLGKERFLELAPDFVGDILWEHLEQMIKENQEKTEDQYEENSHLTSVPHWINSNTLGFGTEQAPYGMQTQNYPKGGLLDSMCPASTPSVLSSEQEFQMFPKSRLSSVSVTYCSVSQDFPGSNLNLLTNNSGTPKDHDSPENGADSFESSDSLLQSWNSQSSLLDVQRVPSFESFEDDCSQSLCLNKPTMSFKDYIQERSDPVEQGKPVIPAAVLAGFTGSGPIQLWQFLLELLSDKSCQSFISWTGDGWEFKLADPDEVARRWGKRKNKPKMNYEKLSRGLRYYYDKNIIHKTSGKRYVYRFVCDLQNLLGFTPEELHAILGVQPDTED
In short: as §1

SPDEF = molecular target: T4, SPDEF (Homo sapiens, UniProt O95238 1-335)
T4 sequence: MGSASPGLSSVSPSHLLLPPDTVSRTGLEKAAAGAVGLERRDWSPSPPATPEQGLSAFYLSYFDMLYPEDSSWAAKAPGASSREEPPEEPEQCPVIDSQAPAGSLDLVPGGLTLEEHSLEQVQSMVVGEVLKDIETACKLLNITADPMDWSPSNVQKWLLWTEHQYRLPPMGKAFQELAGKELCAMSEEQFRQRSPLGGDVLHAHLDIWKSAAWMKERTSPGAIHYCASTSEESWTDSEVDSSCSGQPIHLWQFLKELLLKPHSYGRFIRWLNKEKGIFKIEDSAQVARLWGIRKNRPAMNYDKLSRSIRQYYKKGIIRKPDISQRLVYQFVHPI
In short: as §1

ETV7 = molecular target: T5, ETV7 (Homo sapiens, UniProt Q9Y603 1-341)
T5 sequence: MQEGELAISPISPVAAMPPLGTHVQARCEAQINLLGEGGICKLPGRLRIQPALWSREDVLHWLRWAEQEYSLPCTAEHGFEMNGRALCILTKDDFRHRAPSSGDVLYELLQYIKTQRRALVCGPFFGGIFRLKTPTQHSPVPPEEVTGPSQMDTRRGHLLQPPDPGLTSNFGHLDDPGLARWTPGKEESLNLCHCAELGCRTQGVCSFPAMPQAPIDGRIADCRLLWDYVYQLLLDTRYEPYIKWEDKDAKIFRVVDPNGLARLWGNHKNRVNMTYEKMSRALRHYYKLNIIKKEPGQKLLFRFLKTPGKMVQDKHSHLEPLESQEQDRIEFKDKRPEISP
In short: as §1

ELF5 = molecular target: T6, ELF5 (Homo sapiens, UniProt Q9UKW6-2 1-255)
T6 sequence: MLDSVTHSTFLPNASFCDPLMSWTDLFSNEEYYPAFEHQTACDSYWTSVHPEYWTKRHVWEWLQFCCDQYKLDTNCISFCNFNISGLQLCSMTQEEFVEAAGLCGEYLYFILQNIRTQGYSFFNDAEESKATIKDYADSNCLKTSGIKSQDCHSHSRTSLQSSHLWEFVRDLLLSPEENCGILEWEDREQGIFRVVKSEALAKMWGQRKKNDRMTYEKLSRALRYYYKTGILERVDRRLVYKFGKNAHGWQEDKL
In short: as §1

ETV3 = molecular target: T7, ETV3 (Homo sapiens, UniProt P41162-2 1-143)
T7 sequence: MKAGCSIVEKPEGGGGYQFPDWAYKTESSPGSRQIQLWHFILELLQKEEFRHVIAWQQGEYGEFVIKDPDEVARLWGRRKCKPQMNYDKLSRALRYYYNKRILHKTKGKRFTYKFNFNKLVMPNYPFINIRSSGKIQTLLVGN
In short: as §1

ETV6 = ETV6 (Homo sapiens, UniProt P41212 1-452)
In short: as §1

Chain of ETV6 (P41212 whole entry): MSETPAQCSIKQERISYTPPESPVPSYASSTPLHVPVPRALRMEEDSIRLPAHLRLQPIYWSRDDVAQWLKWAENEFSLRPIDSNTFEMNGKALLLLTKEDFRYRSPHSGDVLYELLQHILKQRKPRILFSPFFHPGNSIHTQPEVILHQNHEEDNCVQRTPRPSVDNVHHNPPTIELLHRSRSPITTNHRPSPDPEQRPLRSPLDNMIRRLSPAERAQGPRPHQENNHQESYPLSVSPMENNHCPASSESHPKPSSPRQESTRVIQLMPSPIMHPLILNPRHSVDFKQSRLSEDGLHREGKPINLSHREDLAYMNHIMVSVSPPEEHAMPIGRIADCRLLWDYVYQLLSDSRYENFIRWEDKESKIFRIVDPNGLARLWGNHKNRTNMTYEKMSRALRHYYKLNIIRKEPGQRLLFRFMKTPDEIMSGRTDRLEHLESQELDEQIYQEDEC

Sequence | binding signal (ERF) | binding signal (ETV3L) | binding signal (ETS2) | binding signal (SPDEF) | binding signal (ETV7) | binding signal (ELF5) | binding signal (ETV3) | binding signal (ETV6)
TGACAC | 1.3 fold enrichment (6-mer frequency, TF over GST control) | 1.22 fold enrichment (6-mer frequency, TF over GST control) | 1.24 fold enrichment (6-mer frequency, TF over GST control) | 1.11 fold enrichment (6-mer frequency, TF over GST control) | 1.28 fold enrichment (6-mer frequency, TF over GST control) | 1.19 fold enrichment (6-mer frequency, TF over GST control) | 1.21 fold enrichment (6-mer frequency, TF over GST control) | 1.19 fold enrichment (6-mer frequency, TF over GST control)
CTTGTG | 1.59 fold enrichment (6-mer frequency, TF over GST control) | 1.4 fold enrichment (6-mer frequency, TF over GST control) | 1.5 fold enrichment (6-mer frequency, TF over GST control) | 1.41 fold enrichment (6-mer frequency, TF over GST control) | 1.41 fold enrichment (6-mer frequency, TF over GST control) | 1.44 fold enrichment (6-mer frequency, TF over GST control) | 1.51 fold enrichment (6-mer frequency, TF over GST control) | 1.22 fold enrichment (6-mer frequency, TF over GST control)
GAAGTT | 1.47 fold enrichment (6-mer frequency, TF over GST control) | 1.64 fold enrichment (6-mer frequency, TF over GST control) | 1.71 fold enrichment (6-mer frequency, TF over GST control) | 1.56 fold enrichment (6-mer frequency, TF over GST control) | 1.65 fold enrichment (6-mer frequency, TF over GST control) | 2 fold enrichment (6-mer frequency, TF over GST control) | 1.7 fold enrichment (6-mer frequency, TF over GST control) | 1.93 fold enrichment (6-mer frequency, TF over GST control)
TGAATG | 1.14 fold enrichment (6-mer frequency, TF over GST control) | 1.2 fold enrichment (6-mer frequency, TF over GST control) | 1.25 fold enrichment (6-mer frequency, TF over GST control) | 1.28 fold enrichment (6-mer frequency, TF over GST control) | 1.21 fold enrichment (6-mer frequency, TF over GST control) | 1.21 fold enrichment (6-mer frequency, TF over GST control) | 1.2 fold enrichment (6-mer frequency, TF over GST control) | 1.22 fold enrichment (6-mer frequency, TF over GST control)
CATGAT | 1 fold enrichment (6-mer frequency, TF over GST control) | 1.13 fold enrichment (6-mer frequency, TF over GST control) | 1.07 fold enrichment (6-mer frequency, TF over GST control) | 1.01 fold enrichment (6-mer frequency, TF over GST control) | 1.02 fold enrichment (6-mer frequency, TF over GST control) | 1.1 fold enrichment (6-mer frequency, TF over GST control) | 1.09 fold enrichment (6-mer frequency, TF over GST control) | 1.09 fold enrichment (6-mer frequency, TF over GST control)
ATCTGT | 1.21 fold enrichment (6-mer frequency, TF over GST control) | 1.2 fold enrichment (6-mer frequency, TF over GST control) | 1.22 fold enrichment (6-mer frequency, TF over GST control) | 1.17 fold enrichment (6-mer frequency, TF over GST control) | 1.21 fold enrichment (6-mer frequency, TF over GST control) | 1.2 fold enrichment (6-mer frequency, TF over GST control) | 1.11 fold enrichment (6-mer frequency, TF over GST control) | 1.12 fold enrichment (6-mer frequency, TF over GST control)
TTTAAT | 1.33 fold enrichment (6-mer frequency, TF over GST control) | 1.37 fold enrichment (6-mer frequency, TF over GST control) | 1.37 fold enrichment (6-mer frequency, TF over GST control) | 1.17 fold enrichment (6-mer frequency, TF over GST control) | 1.46 fold enrichment (6-mer frequency, TF over GST control) | 1.28 fold enrichment (6-mer frequency, TF over GST control) | 1.21 fold enrichment (6-mer frequency, TF over GST control) | 1.28 fold enrichment (6-mer frequency, TF over GST control)
TGCCCC | 1.15 fold enrichment (6-mer frequency, TF over GST control) | 1.28 fold enrichment (6-mer frequency, TF over GST control) | 1.12 fold enrichment (6-mer frequency, TF over GST control) | 1.21 fold enrichment (6-mer frequency, TF over GST control) | 1.18 fold enrichment (6-mer frequency, TF over GST control) | 1.18 fold enrichment (6-mer frequency, TF over GST control) | 1.3 fold enrichment (6-mer frequency, TF over GST control) | 1.24 fold enrichment (6-mer frequency, TF over GST control)
CCAAAT | 1.11 fold enrichment (6-mer frequency, TF over GST control) | 1.02 fold enrichment (6-mer frequency, TF over GST control) | 1.08 fold enrichment (6-mer frequency, TF over GST control) | 1.05 fold enrichment (6-mer frequency, TF over GST control) | 1.06 fold enrichment (6-mer frequency, TF over GST control) | 1.01 fold enrichment (6-mer frequency, TF over GST control) | 1.03 fold enrichment (6-mer frequency, TF over GST control) | 1.06 fold enrichment (6-mer frequency, TF over GST control)
